Assay results: PubChem BioAssay (NCI)
Compounds without any hit were thinned out: in the full panel of roughly 83,000, 20% have a hit.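 48-hour exposure, single concentration, 96-well plates; percent growth endpoint where 0 means no net growth. Active: below 10.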 Values without a mark were called inactive. The source made the active and inactive calls.

Tested on: HL-60(TB) leukemia
Experiment: NCI-60 one-dose screen, 48 h (100 = growth as untreated, 0 = no growth, -100 = all killed)
Details: 10 µM unless noted

| Structure (SMILES) | growth |
| --- | --- |
| CC1(C)CC[C@]2(C(=O)O)CC[C@]3(C)C(=CCC4[C@@]5(C)C[C@@H](O)[C@@H]6OC(c7ccccc7Br)OC[C@@]6(C)C5CC[C@]43C)C2C1 (some centres not stated) | 4.07% (active) |
| S=C(Nc1ccccc1)Nc1ccc(OCc2nc3ccccc3[nH]2)cc1 | 20.2% |
| COc1ccc(-c2nc3cc(C)ccc3n2CC(=O)N=Nc2c(O)[nH]c3ccccc23)cc1 | 8.05% (active) |
| COc1ccc(-c2ccnc(SCc3cc4cc(OC)ccc4[nH]c3=O)n2)cc1 | -8.43% (active) |
| COc1ccc2c3nc4cc(C)c(C)cc4nc3n(CCN(C)C)c2c1 | -45.3% (active) |
| COc1ccc(-c2ccc(SCC(=O)NCCc3ccc(S(N)(=O)=O)cc3)nn2)cc1 | 60.5% |
| Cn1cc(-c2cc3nc(-c4cn(C)c5ncc(Br)cc45)cc(N)n3n2)c2cc(Cl)ccc21 | -62.4% (active) |
| O=c1[nH]n(C(=S)N/N=C/c2ccccc2Cl)c(=O)c2ccccc12 | -6.48% (active) |
| COc1cc(/C=C/C(=O)c2ccc(C(F)(F)F)cc2)ccc1Oc1nc(Nc2ccc(F)cc2)nc(N(C)C)n1 | 80% |
| COc1ccsc1/C=N/NC(=O)c1[nH]c2ccc(Br)cc2c1-c1ccccc1 | -33.3% (active) |
| Cc1ccc(CSc2nc(-c3ccc(F)cc3)c(C#N)c(=O)[nH]2)cc1 | 56.6% |
| O=C(/C=C1\C(=O)N(Cc2ccccc2)c2ccccc21)c1cc2ccccc2oc1=O | 93% |
| O=C(CN1CCN(c2ncnc3c2cnn3-c2ccccc2)CC1)Nc1nncs1 | -45.5% (active) |
| N#CC1=C(c2cccs2)Nc2c(c(-c3ccccc3)nn2-c2ccccc2)C12C(=O)Nc1ccccc12 (configuration not stated) | 0.7% (active) |
| CCCn1c(O)c(N=Nc2nc(-c3cc4ccccc4oc3=O)cs2)c2cc(Br)ccc21 | 99.3% |
| COc1ccc(CCC2c3c(cc4c(c3OC)OCO4)CCN2C)cc1 (configuration not stated) | -37.5% (active) |
| O=C1c2ccccc2C(=O)c2c1c(C(=O)c1ccc(Cl)cc1)n1c2ccc2c3ccccc3ccc21 | 109% |
| OC(c1ccccc1)(c1ccccc1)C1CCN(c2ccc3nnc(Cl)n3n2)CC1 | -33.6% (active) |
| COc1ccc(-c2cc(-c3cc(C(C)C)c(O)cc3C)nn2-c2ccc(S(N)(=O)=O)cc2)cc1 | 9.51% (active) |
| CC(=O)Nc1cccc(Nc2nc(N[C@H]3CCCc4ccccc43)c3ccccc3n2)c1 | 90.6% |
| CCc1ccccc1-c1nc(CN[C@@H]2C[C@@H]3C[C@H]([C@H]2C)C3(C)C)c(C)o1 | -35.9% (active) |
| O=C(N/N=C/c1ccc(Br)o1)c1[nH]c2ccc(Br)cc2c1-c1ccccc1 | -48.7% (active) |
| O=C(N=Nc1c(O)[nH]c2ccc(Br)cc12)c1ccc2nc(-c3ccc(Cl)cc3)[nH]c2c1 | 20.9% |
| O=C(c1ccc(O)cc1)C1[C@H](c2ccccc2Br)[C@@H](c2ccccc2)NC12C(=O)Nc1ccc(Cl)cc12 (some centres not stated) | -17.3% (active) |
| CSc1ccc(C(=O)Nc2ccc3nn(/C(C#N)=C/c4ccccn4)nc3c2)cc1 | -21.9% (active) |
| CCN(CC)CCOc1ccc(Nc2ncc3cc(-c4ccc(O)c(C#N)c4)c(=O)n(C)c3n2)cc1 | 87.6% |
| CC1(C)[C@@H](NCO)CC[C@]2(C)[C@H]3C(=O)C=C4[C@@H]5C[C@](C)(CO)CC[C@]5(C)CC[C@@]4(C)[C@]3(C)CC[C@@H]12 | 58.2% |
